# Screens as filed in PubChem.
# This is a sample that favours compounds with a hit; in the whole collection about 2.8% have one here.
# PP1 counter: PP1-alpha (human) inhibition in PP5 counter-screen. P62136. purified PP1alpha, OMFP fluorescence. inhibition, % at 6.7 µM. 320,000 compounds, 0.9% hits. AID 2235;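 active = inhibition above the mean inhibition of all tested compounds plus 3 SD, computed separately for each screening campaign, cut at about 15% in these data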
# PP5 primary: inhibitors of human protein phosphatase 5 (PP5); P53041; purified PP5c, OMFP substrate fluorescence; inhibition, % at 6.7 µM; 320,000 compounds, 0.18% hits;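 active = inhibition above the campaign's mean inhibition across all tested compounds plus 3 SD, cut at about 9.5% in these data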;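 note: 0% = DMSO only and 100% = 100 µM cantharidin control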
# Target sequence (P53041 whole entry, looked up): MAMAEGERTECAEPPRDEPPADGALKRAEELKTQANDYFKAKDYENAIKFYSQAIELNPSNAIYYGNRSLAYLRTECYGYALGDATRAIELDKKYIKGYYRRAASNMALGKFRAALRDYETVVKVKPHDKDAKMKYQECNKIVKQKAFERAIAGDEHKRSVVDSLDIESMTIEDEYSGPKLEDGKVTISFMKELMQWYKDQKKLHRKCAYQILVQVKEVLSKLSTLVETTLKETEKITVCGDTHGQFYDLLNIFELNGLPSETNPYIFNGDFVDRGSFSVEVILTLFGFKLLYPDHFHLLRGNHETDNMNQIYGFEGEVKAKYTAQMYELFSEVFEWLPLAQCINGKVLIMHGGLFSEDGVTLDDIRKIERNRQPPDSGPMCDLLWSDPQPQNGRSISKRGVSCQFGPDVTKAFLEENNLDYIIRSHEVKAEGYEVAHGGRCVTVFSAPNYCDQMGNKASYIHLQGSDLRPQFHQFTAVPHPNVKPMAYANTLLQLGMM
# Exocytosis inh: blocks lytic granule exocytosis | 360,000 compounds, 0.66% hits | TALL-104 LAMP-1 surface exposure, flow cytometry; cells stimulated with thapsigargin and PMA | AID 651702 | inhibition, % at 10 µM;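 active = inhibition above about 55%, limit read from the data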
# IDE act: IDE (human) activation, cell-based. P14735. HEK cells, FAbeta-B cleavage, fluorescence polarization; 0% vehicle, 100% cell-free pure enzyme wells. activation, % at 5.96 µM. 340,000 compounds, 0.073% hits. AID 493087;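 active = activation above the mean of all tested compounds plus 3 SD, set per screening campaign, cut at about 17% in these data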
# IDE inh: inhibits human insulin-degrading enzyme in HEK cells. P14735. FAbetaB cleavage, fluorescence polarization. inhibition, % at 5.59 µM. 320,000 compounds, 0.41% hits. AID 434962;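 active = percent inhibition above the average of all tested compounds plus 3 SD, set per screening campaign, cut at about 16% in these data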;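 note: IDE supplied by intact live HEK cells; FP after avidin binding of uncleaved biotin substrate so inhibition keeps polarization high; 0% = DMSO wells and 100% = 60 µM reference IDE inhibitor Ii1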
# SKKanGAS inh: SKKanGAS growth inhibition. 300,000 compounds, 1.3% hits. inhibition, % at 7.5 µM. S. pyogenes SKKanGAS, kanamycin growth, BacTiter-Glo, 6 h;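 active = mean replicate score, as percent of positive control median, at least 50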;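 note: strain carries kanamycin resistance gene driven by streptokinase promoter and grows in 40 µg/ml kanamycin; loss of luminescence reflects streptokinase promoter inhibition or plain growth inhibition; 0% = median of DMSO wells and 100% = positive control at its reference dose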
# Starred values were filed as active, the others as inactive; i = inactive; nt = no result given.
SMILES,PP1 counter,PP5 primary,Exocytosis inh,IDE act,IDE inh,SKKanGAS inh
O=C(CNCc1ccco1)Nc1ccc(Oc2ccccc2)cc1,0,4,-2,-2,5,2
O=C(NCc1cccs1)c1ccc(-c2ccc(F)c(F)c2)c2ccoc12,nt,nt,11,nt,nt,nt
O=C(C1CC(=O)N(c2ccccc2)C1)N1CCN(c2ccccc2)CC1 (centres undefined),-2,3,-2,-2,1,-4
C=CCc1cccc(/C=N/NC(=O)C(C)Nc2cccc(C)c2)c1O (centres undefined),5,8,1,-3,1,60*
O=C(/C=C/c1ccc(-c2ccccc2[N+](=O)[O-])o1)c1ccc(Br)cc1,-8,7,32,2,1,6
COc1ccc(/C=C/C=C2\NC(=S)NC2=O)cc1,2,3,58*,4,5,-7
Cc1ccc(-n2c(C)c(C)c3c(N)ncnc32)cc1,3,1,-8,2,5,1
COc1ccc(Cc2ccccc2C(=O)O)cc1,nt,nt,0,3,nt,nt
CN1CCN(C(=O)CCCN2C(=O)/C(=C/c3ccccc3)SC2=S)CC1,4,2,61*,1,-2,2
CCCCNC(=S)N1CCN(c2nc3ccccc3s2)CC1,-5,2,7,-9,19*,5
Cc1cc(C(=O)N/N=C(\CCC(=O)O)c2cccs2)c2ccccc2n1,-2,-2,2,2,-1,-2
CCC1=NN2C(=N)/C(=C/c3cc(C)n(Cc4ccccc4)c3C)C(=O)N=C2S1,16*,2,12,2,13,35
O=C(CC1SC(=Nc2ccccc2)N(CCc2c[nH]c3ccccc23)C1=O)Nc1ccccc1F (centres undefined),1,2,10,6,-1,86*
COc1ccccc1OCC(O)CNCc1ccc2c(c1)OCO2 (centres undefined),-2,2,-7,12,13,0
CC(C)N1CCC(N2CCN(CC#Cc3ccccc3)CC2CCO)CC1 (centres undefined),-2,-1,-4,7,-1,-5
CCC(c1nnnn1CCc1ccccc1)N(Cc1ccco1)Cc1cc2c(C)ccc(C)c2[nH]c1=O (centres undefined),16*,1,7,6,4,28
COc1cc(NC(C)CCCN)c2ncccc2c1 (centres undefined),16*,5,4,3,-3,4
COc1cc(C(=O)NS(=O)(=O)c2ccccc2C)ccc1Cc1cn(C)c2ccc(NC(=O)OC3CCCC3)cc12,24*,2,nt,nt,10,68*
O=Cc1cc2ccccc2nc1SCCCF,0,3,59*,-2,1,-17
CC(=O)Nc1ccc(NC(=O)c2cc(-c3ccc(C)c(C)c3O)n[nH]2)cc1,7,1,-10,-4,3,9
O=C(Nc1nnc(-c2ccc(Br)cc2)o1)c1ccco1,2,0,8,0,0,94*
CC(C)N1CCC(C)(C(=O)Nc2ccc(-n3cccc3)cc2)C1 (centres undefined),nt,nt,-2,nt,nt,nt
COc1cc(-c2nc(-c3ccc4c(c3)-c3ccccc3S4(=O)=O)c(-c3ccccc3)[nH]2)cc(OC)c1O,-2,3,0,-1,-6,66*
COc1ccc(-c2cc(=Nc3c(C)n(C)n(-c4ccccc4)c3=O)c3ccccc3o2)cc1,-7,-3,-2,6,8,-3
N#Cc1ccc(C(=O)Nc2nc(SCc3ccc(Cl)cc3)n[nH]2)cc1,7,0,-10,3,-3,87*
SMILES,PP1 counter,PP5 primary,Exocytosis inh,IDE act,IDE inh,SKKanGAS inh
COCCn1c(N)c(C(=O)Nc2sc3c(c2C(=O)OC)CCCC3)c2nc3ccccc3nc21,-1,-1,2,4,-1,58*
FC(F)(F)c1cccc(NC(=S)NCc2ccc(Cl)cc2)c1,-2,4,2,-1,3,73*
O=c1c2ccccc2nc(COc2ccccc2)n1/N=C/c1cc([N+](=O)[O-])ccc1O,8,0,3,0,6,76*
NC(=O)Cn1c(=O)n(CCC(=O)Nc2ccc(F)cc2)c(=O)c2sccc21,-3,-2,-1,1,-3,1
CCOC(=O)c1sc(N(Cc2ccccc2)C(=O)CCl)nc1C,-3,-1,-10,5,5,-4
Cc1[nH]c2ccccc2c1C(O)c1ccncc1 (centres undefined),-2,-1,1,-2,-2,7
COCc1ccc(C(=O)N(C)C2CCCN(Cc3ccccc3F)C2)o1 (centres undefined),-6,4,-1,3,0,-7
Cc1cc(S(=O)(=O)N2CCN=C2c2ccccc2)c(Cl)cc1Cl,-3,2,-4,2,2,-4
CC1CCCCN1S(=O)(=O)c1ccc(C(=O)Nc2nnc(C3=COCCO3)o2)cc1 (centres undefined),13,1,-1,2,1,16
O=C(NCCC(=O)N(CCc1ccccc1)Cc1ccccc1)c1ccc([N+](=O)[O-])cc1,0,1,-5,5,-7,7
C#CCOCCOCCOCCNc1nc(N2CCN(C(=O)[C@H](CCC(=O)O)n3cc([C@@H](N)CCCCN)nn3)CC2)nc(N2CCN(C(=O)[C@H](CCC(=O)O)n3cc([C@@H](N)CCCCN)nn3)CC2)n1,nt,nt,-1,0,2,nt
O=C(Nc1ccccc1N1CCCCC1)c1ccc(-c2cccc(Cl)c2)o1,3,-1,5,0,3,14
COc1ccccc1OCC(=O)NNC(=S)NC(=O)c1ccco1,2,0,1,2,5,60*
CCSC1(SCC)N=C(N)C2(C#N)C(c3ccc(F)cc3)C12C#N (centres undefined),-1,3,69*,-2,3,-17
CC(C)CC1NC(=O)N(CC(=O)Nc2ccc(-c3ccccc3)cc2)C1=O (centres undefined),-3,0,-2,0,0,nt
O=C(CSC(=S)N1CCCCC1)Nc1nc(-c2ccccc2)c(-c2ccccc2)o1,4,5,0,-1,3,50*
COc1ccc2c(c1)CC=C1C2CCC2(C)C(=O)C(=NO)CC12 (centres undefined),nt,nt,91*,3,nt,nt
O=C(Nc1nc(-c2cccs2)c(-c2ccccc2)s1)c1ccco1,-1,3,-3,3,-2,52*
COCC(O)Cn1ccnc1[N+](=O)[O-] (centres undefined),nt,nt,2,nt,nt,nt
O=C(O)CN1C(=O)/C(=C\c2cc([N+](=O)[O-])ccc2OCc2ccccc2Cl)SC1=S,9,-3,1,3,-2,55*
COCCn1c(SCC(=O)Nc2ccc(F)cc2)nc2c([nH]c3ccccc32)c1=O,7,1,20,8,-4,51*
